Sampled rows, rich in hits. Any-hit rate of the full collection: about 3%.
Tau FP inhib – qHTS for Inhibitors of Tau Fibril Formation, Fluorescence Polarization | K18 P301L tau heparin fibrillization, Alexa594 FP, 6 h | Potency, µM (doses to about 57.7 µM), actives largely listed as inhibitors | actives 0.39% (n = 280,000); also: nearly all actives have a fitted effect of over 55% in size
Target sequence (P10636 561-689 P618L limits assumed): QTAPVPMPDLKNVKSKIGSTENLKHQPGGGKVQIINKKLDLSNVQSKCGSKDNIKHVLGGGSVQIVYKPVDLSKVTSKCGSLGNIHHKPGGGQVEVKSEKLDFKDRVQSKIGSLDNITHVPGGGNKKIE
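Read-out: fluorescence polarization of Alexa 594-labeled tau (0.24 uM), 555 nm excitation, 632 nm emission. Mixtures held 15 uM unlabeled K18 P301L, compound and 20 uM heparin, pH 7 acetate buffer, incubated 6 hr at 37 C.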
JMJD2E inh – qHTS Assay for Inhibitors of Human Jumonji Domain Containing 2E (JMJD2E) | Lysine-specific demethylase 4E (Homo sapiens), B2RXH2 | JMJD2E catalytic domain, FDH-coupled NADH fluorescence (FDH is formaldehyde dehydrogenase) | Potency, µM (series often up to 57.1 µM), usual class: inhibitors | actives 1.6% (n = 230,000); active = well fitted inhibition curve with a large enough effect, not every such curve was filed as active; inconclusive = small, poorly fitted or top-dose-only effect, or another doubt; inactive = no such curve, though single readings can be large or run the other way; also: nearly all actives have a fitted effect of over 50% in size
Target sequence (B2RXH2 1-337 limits assumed): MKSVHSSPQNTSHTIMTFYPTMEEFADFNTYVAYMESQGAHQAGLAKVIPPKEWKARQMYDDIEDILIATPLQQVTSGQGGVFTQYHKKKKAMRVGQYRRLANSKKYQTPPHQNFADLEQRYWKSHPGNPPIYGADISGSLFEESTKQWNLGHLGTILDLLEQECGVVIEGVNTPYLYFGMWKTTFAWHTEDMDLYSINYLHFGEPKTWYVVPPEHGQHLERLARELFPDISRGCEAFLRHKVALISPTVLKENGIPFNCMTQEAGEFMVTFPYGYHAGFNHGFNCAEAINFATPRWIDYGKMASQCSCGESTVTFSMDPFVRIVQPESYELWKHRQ
Tau fluor cs – Counterscreen qHTS for Inhibitors of Tau Fibril Formation, Fluorescence Polarization | tau K18 P301L Alexa594 fluorescence, heparin fibrillization | Potency, µM (highest dose often 57.7 µM) | actives 0.93% (n = 280,000); also: nearly all actives have a fitted effect of over 55% in size
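Human K18 P301L tau (15 uM unlabeled plus 0.24 uM Alexa 594-labeled, final) in 100 mM sodium acetate pH 7 was mixed with compound and 20 uM heparin and incubated 6 hr at 37 C.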
Tau ThT inhib – qHTS for Inhibitors of Tau Fibril Formation, Thioflavin T Binding; Potency, µM (titrated, usually from 57.4 µM), hits mostly inhibitors; AID 1460, 2008; recombinant tau K18 P301L (four-repeat tau fragment), heparin-induced fibrillization, ThT fluorescence; Microtubule-associated protein tau (Homo sapiens), P10636; actives 2.1% (n = 270,000); also: nearly all actives have a fitted effect of over 55% in size
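Tau K18 P301L fragment (15 uM unlabeled plus 0.24 uM Alexa 594-labeled) in 100 mM sodium acetate pH 7 with compound, fibrillization induced by 20 uM heparin for 6 hr at 37 C. Thioflavin T (30 uM) added, fluorescence read after 1 hr (ex 450, em 510 nm).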
FBPA coupling cs – qHTS Assay for Inhibitors of Fructose-1,6-bisphosphate Aldolase from Giardia Lamblia: Coupling assay counterscreen; coupling enzyme system counterscreen, AmpLite Red fluorescence; activity change, negative = inhibition, % at 58.2 µM, hits read low; actives 0.67% (n = 290,000); in the data active = activity change below about -30%
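Compounds tested against the coupling enzymes alone at 57.5 uM final; readout was AmpLite Red fluorescence (525/598 nm) after 20 min at RT.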
A number is an active result; . = inactive; ? = inconclusive; / = no result given; ! = repeats disagree; [ ] = remark or other dose. Unless noted, calls follow the shape of the dose curve; as a rule, active = well fitted curve in the direction sought with a large enough effect; inconclusive = small, poorly fitted or top-dose-only effect, or another doubt; inactive = no such curve, though single readings can be large; an effect the other way counts as inactive or inconclusive.

SMILES	Tau FP inhib	JMJD2E inh	Tau fluor cs	Tau ThT inhib	FBPA coupling cs
COc1ccccc1OCCn1cc(/C=N/NC(=O)c2ccncc2)c2ccccc21	?	.	13µM[quencher]	?	.
CC(=O)c1ccc(O)c(CSc2nncn2C)c1	.	?	.	.	.
CCOC(=O)c1sc(NC(=O)Nc2ccccc2Cl)cc1C	?	.	8.9µM[quencher]	.	.
CN1CCc2c(n(CC(O)CNCc3ccccc3)c3ccccc23)C1=O (stereo unspecified)	.	.	.	.	.
Cc1nn(-c2ccccc2)c(Cl)c1/C=N/Nc1ccc(S(=O)(=O)Nc2ccccc2C(=O)O)cc1[N+](=O)[O-]	.	.	?	8.91µM	.
Cn1cccc1/C=C1\SC(=Nc2ccc(O)cc2)NC1=O	.	.	?	4.5µM	.
Cc1cc(C)c(S(=O)(=O)/N=C2\C=C(NS(=O)(=O)c3ccccc3)C(=O)c3ccccc32)c(C)c1	/	/	/	/	.
Cc1ccc(N=C2NC(=O)/C(=C/c3cn(C)c4ccccc34)S2)cc1C	.	.	?	4µM	.
Oc1cccc(NC(=S)N=Nc2c(O)[nH]c3ccc(Br)cc23)c1	.	.	11.2µM[quencher]	6.31µM	.
O=C(Nc1ccccc1)Nc1nc(-c2ccccc2)cs1	?	.	.	.	.
COC(=O)C[C@H]1c2ccccc2C2=C(C[C@@H](C)[C@H]3C(=O)NC(=O)[C@@H]23)N1C(=O)OC	.[11.6 µM]	.[11.4 µM]	.[11.6 µM]	.[11.5 µM]	.
CC(=O)OCCCNc1cc(Sc2ccc(C)cc2)c2nonc2c1[N+](=O)[O-]	.	.	?	?	.
COc1ccc(-c2noc(-c3ccc(NCc4ccco4)c([N+](=O)[O-])c3)n2)cc1OC	.	/	.	.	/
COc1ccc(-c2cc(-c3cc(F)ccc3O)[nH]n2)cc1OC	?	.	25µM[quencher]	?	/
COc1ccccc1N1CCN(CC(O)COc2ccc(C)cc2C)CC1 (stereo unspecified)	/	/	/	/	.
CCOc1ccc(Nc2nc3ccccc3n3nnnc23)cc1	.	?	?	.	.
O=c1[nH]c(/C=C/c2ccc([N+](=O)[O-])cc2)c([N+](=O)[O-])c(=O)[nH]1	/	/	/	/	.
CCn1c(-c2cc(-c3ccccc3)sc2N)n[nH]c1=S	.	.	14.1µM[quencher]	?	.
Cc1cc(Nc2cccc(C(F)(F)F)c2)nc2ccc(NC(=O)c3cncc(Br)c3)cc12	.	/	5.01µM[quencher]	?	/
O=C1N/C(=N/NC(=O)c2cccc3ccccc23)S/C1=C\c1ccccc1OCc1ccccc1	.	.	.	?	.
CCCCn1c(SCC(=O)NCCOC)nc2ccc(N3CCOCC3)cc2c1=O	.	?	.	.	-37.0
Oc1ccc(NC(=S)N=Nc2c(O)[nH]c3ccc(Br)cc23)cc1	.	.	15.8µM[quencher]	5.01µM	.
CC(C)(C)c1ccc(Oc2ccc(NC(=O)c3cccs3)cn2)cc1	28µM	.	?	.	.
COc1cc(/C=C/c2nc(C#N)c(NC3CCCCC3)o2)cc(OC)c1OC	.	/	?	.	/
N#C/C(=C\c1ccc(N2CCOCC2)o1)c1ccccc1	?	?	?	14µM	-44
SMILES	Tau FP inhib	JMJD2E inh	Tau fluor cs	Tau ThT inhib	FBPA coupling cs
Brc1cccc(/C=N/Nc2nc(N3CCCCC3)nc(N3CCCCC3)n2)c1	.	.	.	.	.
COC(=O)c1cc(OC)c(OC)cc1NCC(=O)Nc1ccc(OC)c(OC)c1	.	?	.	.	.
Cc1[nH][nH]c(=O)c1C(c1ccc(-c2cccc(Cl)c2)o1)c1c(C)[nH][nH]c1=O	?	?	?	/	-48.3
CC1CCN(S(=O)(=O)c2ccc3c(ccc(=O)n3CC(=O)Nc3cccc(F)c3)c2)CC1	?	/	.	.	/
N#Cc1ccc(NC(=O)c2nc(-c3ccccc3)n(-c3ccccc3)n2)cc1	.	?	.	.	-38
COC(=O)Cc1[nH]nc2c1C(c1c[nH]c3ccccc13)C(C#N)=C(N)O2 (stereo unspecified)	.	?	?	25.1µM	.
N#CC(C#N)=C(N)/C(C#N)=C/c1ccc2[nH]ccc2c1	.	/	?	14µM	/
Cc1cccc(-c2nc3c(cnn3-c3ccccc3)c(=O)n2-c2cccc(Cl)c2)c1	.	/	.	.	/
Cn1ccnc1Sc1cc(NCCCO)c([N+](=O)[O-])c2nonc12	.	.	?	4.47µM	.
COc1ccc(OC)c(N=c2oc3cc(O)ccc3cc2C(N)=O)c1	?	?	?	32µM	.
CC(C)OCCCNC(=S)Nc1ccc(S(N)(=O)=O)cc1	.	.	.	.	-65
Cc1cccc(OCCNc2cc(N3CCN(CCO)CC3)ccc2[N+](=O)[O-])c1	.	.	?	28.2µM	.
CC(C)(C)C(=O)Nc1ccc2nc(SCC(=O)N3CCc4ccccc43)sc2c1	.	/	.	.	/
Cc1ccc(S(=O)(=O)Nn2c(O)c(C=C3N=c4ccccc4=N3)sc2=S)cc1	.	.	?	11µM	.
Cc1nc(NCc2ccccc2)c2nc(-c3ccccc3)n(CC(C)(C)CN(C)C)c2n1	.	?	.	.	.
Oc1ccc(NC(=S)N=Nc2c(O)[nH]c3ccccc23)cc1	.	.	?	14.1µM	.
CCOC(=O)c1ccc(NC2=CC(c3ccc(O)c(OCC)c3)N(c3ccc(C(=O)OCC)cc3)C2=O)cc1 (stereo unspecified)	.	/	.	.	/
CCCCc1nc2c(c3c1C[C@H](C)OC3)CN(C(=O)Cc1cccs1)CC2	.[11.6 µM]	.[11.4 µM]	.[11.6 µM]	.[11.5 µM]	.
Cc1ccc2oc(C(=O)Nc3nc(-c4ccc(F)cc4)ns3)c(C)c2c1	.	/	.	?	/
CC(C)Cn1c(=O)c2sccc2n2c(CCCC(=O)N3CCN(c4ccc(F)cc4)CC3)nnc12	.	/	.	.	/
O=C(Nc1ccc(N2CCOCC2)c2nonc12)C1CCCC1	?	.	.	?	-41.2
C=C(C(C)=O)C(O)c1cccc(OC)c1 (stereo unspecified)	.	.	.	.	.
Cn1c2c(c(=O)n(C)c1=O)[C@@]1(C(=O)Nc3ccccc31)C(C#N)=C(N)O2	?	?	.	14µM	-50
CC(C)(C)c1ccc(OCc2ccc(C(=O)N/N=C/c3ccc([N+](=O)[O-])cc3)o2)cc1	.	.	8.91µM[quencher]	?	.
O=C(Nc1cccc(-c2csc(Nc3ccc(Cl)cc3)n2)c1)c1cc([N+](=O)[O-])cc(C(F)(F)F)c1	.	.	7.1µM[quencher]	?	.
COc1cc(OC)c(NC(=O)N2CCSc3ccccc32)cc1Cl	.	/	?	.	/
CCCC[C@H](NC(C)=O)C(=O)N[C@@H](CCC(=O)O)C(=O)N[C@@H](Cc1cnc[nH]1)C(=O)N[C@H](Cc1ccccc1)C(=O)N[C@@H](CCCN=C(N)N)C(=O)N[C@H](Cc1c[nH]c2ccccc12)C(=O)NCC(N)=O	/	/	/	/	.
CCOc1ccc(-c2cc(-c3nc(-c4ccc(OC)c(OC)c4)no3)[nH]n2)cc1	.	/	.	?	/
CC(=O)c1ccc(NS(=O)(=O)c2cc(-c3cc(C)no3)ccc2C)cc1	.	/	.	.	/

Assay outcomes from PubChem BioAssay.
